# Reference: the supplement of paper PMC12282887
# ± gives the standard deviation of the averaged measurements.
# Assays:
# Assay in all cases: promoter activity interaction Z-score (Lux/OD deviation from empty-vector control); higher = stronger promoter induction by the compound
# [1] = test system: E. coli BW25113 acrABp lux reporter
# In short: (§1)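 Four 1:2 dilutions of each compound were tested in biological duplicates on E. coli BW25113 carrying low-copy luxCDABE promoter reporters, either wild type or deleted for one of three genes. Cultures of 40 µl LB Lennox in 384-well plates were kept at 37°C and read for OD600 and luminescence every 30 min for 12 h. Integration windows were 0–8 h for wild type and 1–9 h for deletion strains, and wells under 10% of the median growth value were discarded. The score is a Z-transformed residual of growth-normalised luminescence relative to a control fit.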
# [2] = test system: E. coli BW25113 micFp lux reporter
# In short: as §1
# [3] = test system: E. coli BW25113 ompFp lux reporter
# In short: as §1
# [4] = test system: E. coli BW25113 robp lux reporter
# In short: as §1
# [5] = test system: E. coli BW25113 soxSp lux reporter
# In short: as §1
# [6] = test system: E. coli BW25113 tolCp lux reporter
# In short: as §1
# [7] = 0.62 µg/ml, genetic background: wild type
# [8] = 0.62 µg/ml, genetic background: ΔmarA
# [9] = 0.62 µg/ml, genetic background: Δrob
# [10] = 0.62 µg/ml, genetic background: ΔsoxS
# [11] = 1.2 µg/ml, genetic background: wild type
# [12] = 1.2 µg/ml, genetic background: ΔmarA
# [13] = 1.2 µg/ml, genetic background: Δrob
# [14] = 1.2 µg/ml, genetic background: ΔsoxS
# [15] = 2.5 µg/ml, genetic background: wild type
# [16] = 2.5 µg/ml, genetic background: ΔmarA
# [17] = 2.5 µg/ml, genetic background: Δrob
# [18] = 2.5 µg/ml, genetic background: ΔsoxS
# [19] = 5 µg/ml, genetic background: wild type
# [20] = 5 µg/ml, genetic background: ΔmarA
# [21] = 5 µg/ml, genetic background: Δrob
# [22] = 5 µg/ml, genetic background: ΔsoxS
compound,measurement,setting,value
CN[C@@H]1[C@H](O)[C@H](NC)[C@H]2O[C@@]3(O)C(=O)C[C@@H](C)O[C@H]3O[C@@H]2[C@H]1O [Spectinomycin],promoter activity interaction Z-score,[1]; [7],-0.0967 ± 0.053
same,promoter activity interaction Z-score,[1]; [8],0.63 ± 1.1
same,promoter activity interaction Z-score,[1]; [9],-0.155 ± 0.22
same,promoter activity interaction Z-score,[1]; [10],-0.229 ± 0.36
same,promoter activity interaction Z-score,[1]; [11],0.0581 ± 0.015
same,promoter activity interaction Z-score,[1]; [12],1.75 ± 0.53
same,promoter activity interaction Z-score,[1]; [13],-0.245 ± 0.14
same,promoter activity interaction Z-score,[1]; [14],0.468 ± 0.31
same,promoter activity interaction Z-score,[1]; [15],-0.0145 ± 0.16
same,promoter activity interaction Z-score,[1]; [16],0.746 ± 1
same,promoter activity interaction Z-score,[1]; [17],-0.204 ± 0.38
same,promoter activity interaction Z-score,[1]; [18],-0.222 ± 0.034
same,promoter activity interaction Z-score,[1]; [19],0.0345 ± 0.34
same,promoter activity interaction Z-score,[1]; [20],1.39 ± 0.42
same,promoter activity interaction Z-score,[1]; [21],0.0966 ± 0.39
same,promoter activity interaction Z-score,[1]; [22],0.99 ± 0.69
same,promoter activity interaction Z-score,[2]; [7],0.0396 ± 0.21
same,promoter activity interaction Z-score,[2]; [8],0.0233 ± 0.13
same,promoter activity interaction Z-score,[2]; [9],0.0237 ± 0.29
same,promoter activity interaction Z-score,[2]; [10],-0.0535 ± 0.0022
same,promoter activity interaction Z-score,[2]; [11],0.102 ± 0.093
same,promoter activity interaction Z-score,[2]; [12],-0.0481 ± 0.051
same,promoter activity interaction Z-score,[2]; [13],-0.00303 ± 0.08
same,promoter activity interaction Z-score,[2]; [14],0.208 ± 0.053
same,promoter activity interaction Z-score,[2]; [15],0.0906 ± 0.13
same,promoter activity interaction Z-score,[2]; [16],0.0124 ± 0.13
same,promoter activity interaction Z-score,[2]; [17],-0.193 ± 0.016
same,promoter activity interaction Z-score,[2]; [18],0.131 ± 0.081
same,promoter activity interaction Z-score,[2]; [19],0.33 ± 0.19
same,promoter activity interaction Z-score,[2]; [20],-0.0142 ± 0.091
same,promoter activity interaction Z-score,[2]; [21],-0.115 ± 0.2
same,promoter activity interaction Z-score,[2]; [22],0.467 ± 0.33
same,promoter activity interaction Z-score,[3]; [7],0.543 ± 0.52
same,promoter activity interaction Z-score,[3]; [8],0.58 ± 0.32
same,promoter activity interaction Z-score,[3]; [9],0.8 ± 0.87
same,promoter activity interaction Z-score,[3]; [10],0.0444 ± 0.43
same,promoter activity interaction Z-score,[3]; [11],0.46 ± 0.84
same,promoter activity interaction Z-score,[3]; [12],0.92 ± 1.9
same,promoter activity interaction Z-score,[3]; [13],1.39 ± 1.6
same,promoter activity interaction Z-score,[3]; [14],0.446 ± 0.44
same,promoter activity interaction Z-score,[3]; [15],0.634 ± 0.23
same,promoter activity interaction Z-score,[3]; [16],0.0667 ± 0.36
same,promoter activity interaction Z-score,[3]; [17],0.00624 ± 0.23
same,promoter activity interaction Z-score,[3]; [18],0.0301 ± 0.019
same,promoter activity interaction Z-score,[3]; [19],1.76 ± 0.4
same,promoter activity interaction Z-score,[3]; [20],3.2 ± 2
same,promoter activity interaction Z-score,[3]; [21],1.79 ± 0.59
same,promoter activity interaction Z-score,[3]; [22],1.52 ± 0.2
same,promoter activity interaction Z-score,[4]; [7],0.57 ± 0.013
same,promoter activity interaction Z-score,[4]; [8],0.679 ± 0.25
same,promoter activity interaction Z-score,[4]; [9],0.28 ± 0.54
same,promoter activity interaction Z-score,[4]; [10],0.0239 ± 0.071
same,promoter activity interaction Z-score,[4]; [11],1.23 ± 0.055
same,promoter activity interaction Z-score,[4]; [12],1.12 ± 1
same,promoter activity interaction Z-score,[4]; [13],0.344 ± 1.1
same,promoter activity interaction Z-score,[4]; [14],0.459 ± 0.35
same,promoter activity interaction Z-score,[4]; [15],1.05 ± 0.45
same,promoter activity interaction Z-score,[4]; [16],-0.18 ± 0.022
same,promoter activity interaction Z-score,[4]; [17],-0.207 ± 0.35
same,promoter activity interaction Z-score,[4]; [18],-0.519 ± 0.17
same,promoter activity interaction Z-score,[4]; [19],1.2 ± 0.5
same,promoter activity interaction Z-score,[4]; [20],1.72 ± 1.6
same,promoter activity interaction Z-score,[4]; [21],0.387 ± 0.033
same,promoter activity interaction Z-score,[4]; [22],0.464 ± 0.086
same,promoter activity interaction Z-score,[5]; [7],-0.101 ± 0.17
same,promoter activity interaction Z-score,[5]; [8],-0.203 ± 0.0084
same,promoter activity interaction Z-score,[5]; [9],-0.117 ± 0.15
same,promoter activity interaction Z-score,[5]; [10],-0.425 ± 0.2
same,promoter activity interaction Z-score,[5]; [11],-0.0613 ± 0.16
same,promoter activity interaction Z-score,[5]; [12],-0.366 ± 0.011
same,promoter activity interaction Z-score,[5]; [13],-0.175 ± 0.039
same,promoter activity interaction Z-score,[5]; [14],-0.141 ± 0.26
same,promoter activity interaction Z-score,[5]; [15],-0.0221 ± 0.0045
same,promoter activity interaction Z-score,[5]; [16],-0.26 ± 0.096
same,promoter activity interaction Z-score,[5]; [17],-0.323 ± 0.11
same,promoter activity interaction Z-score,[5]; [18],-0.283 ± 0.26
same,promoter activity interaction Z-score,[5]; [19],0.172 ± 0.16
same,promoter activity interaction Z-score,[5]; [20],-0.231 ± 0.12
same,promoter activity interaction Z-score,[5]; [21],-0.25 ± 0.12
same,promoter activity interaction Z-score,[5]; [22],-0.213 ± 0.14
same,promoter activity interaction Z-score,[6]; [7],0.361 ± 0.53
same,promoter activity interaction Z-score,[6]; [8],0.711 ± 0.34
same,promoter activity interaction Z-score,[6]; [9],0.221 ± 0.16
same,promoter activity interaction Z-score,[6]; [10],-0.376 ± 0.49
same,promoter activity interaction Z-score,[6]; [11],-0.382 ± 0.52
same,promoter activity interaction Z-score,[6]; [12],-0.763 ± 0.28
same,promoter activity interaction Z-score,[6]; [13],-0.313 ± 0.84
same,promoter activity interaction Z-score,[6]; [14],0.357 ± 0.55
same,promoter activity interaction Z-score,[6]; [15],-0.207 ± 0.26
same,promoter activity interaction Z-score,[6]; [16],-0.0988 ± 1.2
same,promoter activity interaction Z-score,[6]; [17],-0.56 ± 0.75
same,promoter activity interaction Z-score,[6]; [18],0.223 ± 0.16
same,promoter activity interaction Z-score,[6]; [19],0.269 ± 0.23
same,promoter activity interaction Z-score,[6]; [20],-0.244 ± 0.4
same,promoter activity interaction Z-score,[6]; [21],-0.307 ± 0.99
same,promoter activity interaction Z-score,[6]; [22],0.299 ± 0.054
